According to PubChem BioAssay (Tox21):
Records with an inconclusive call do not appear. A call without a number means that no potency is given here. Unmarked numbers belong to inactive results. Calls of active or inactive are those of the source. Unless noted, the call rests on the fitted dose curve; in most records, active means well fitted curve in the direction sought with a large enough effect in the repeat runs; inconclusive means weak or mixed curves; inactive means no such curve, though single readings can be large; an effect the other way counts as inactive or inconclusive.

Experiments:
[1] = qHTS assay to identify small molecule agonists of the RXR signaling pathway - cell viability counter screen (AID 1159529); further: series mostly up to about 77 µM; nearly all actives have a fitted effect of over 50% in size
In short: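 Luminescence from CellTiter-Glo (30 min, RT) measured viability in the same wells as the beta-lactamase reporter readout. Cells: GeneBLAzer RXR-alpha HEK 293T, 2% charcoal-stripped FBS. Compound exposure 16 hr, 37 C.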

[2] = qHTS assay to identify small molecule antagonists of the retinoid acid receptor (RAR) signaling pathway - cell viability counter screen (AID 1159551); further: nearly all actives have a fitted effect of over 35% in size
In short: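 Cytotoxicity counter screen in C3RL4 cells: 6 h compound exposure with 1 uM retinol (final), viability from cellular ATP by luminescence.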

[3] = qHTS assay to identify small molecule antagonists of the retinoic acid receptor (RAR) signaling pathway (AID 1159552; further: nearly all actives have a fitted effect of over 50% in size)
In short: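 Luminescence from a RARE luciferase reporter in C3RL4 cells served as read-out. Cells received compounds together with 1 uM final retinol and incubated 6 hr at 37 C before detection reagent was added for 30 min at room temperature.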

[4] = qHTS assay to identify small molecule antagonists of the estrogen related receptor (ERR) signaling pathway from Tox21 library - cell viability counter screen (AID 1224834); further: nearly all actives have a fitted effect of over 30% in size; further: potency means the concentration at half of the fitted maximal effect
In short: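 Cytotoxicity of test substances is gauged in the same ERR cells used for the antagonist screen, after 17.5 h of compound treatment at 37 C, by CellTiter-Fluor fluorescence measured after 30 min.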

[5] = biological target: Luciferin 4-monooxygenase (Photinus pyralis) (UniProt P08659); test: qHTS assay to identify small molecule inhibitors of firefly luciferase (AID 1224835); further: nearly all actives have a fitted effect of over 25% in size; further: potency means the concentration at half of the fitted maximal effect
In short: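 Quantitative HTS format; KM concentrations of both substrates. Purified P. pyralis FLuc activity quantified from luminescence images.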

[6] = qHTS assay to identify small molecule agonists of the constitutive androstane receptor (CAR) signaling pathway - cell viability counter screen (AID 1224836); further: nearly all actives have a fitted effect of over 45% in size; further: potency means the concentration at half of the fitted maximal effect
In short: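 Viability read-out: CellTiter-Fluor fluorescence after 23 h compound exposure at 37 C/5% CO2 in double-stable HepG2-CYP2B6-hCAR cells, with PK11195 present at 0.75 uM final; compounds tested in 15-point titration.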

[7] = qHTS assay to identify small molecule antagonists of the constitutive androstane receptor (CAR) signaling pathway - cell viability counter screen (AID 1224837); further: nearly all actives have a fitted effect of over 45% in size; further: potency means the concentration at half of the fitted maximal effect
In short: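 Multiplexed cytotoxicity read-out for the CAR antagonist screen: double-stable HepG2-CYP2B6-hCAR cells co-treated with 50 nM CITCO (final) and compound over 15 concentrations, incubated 23 hr, then assessed by CellTiter-Fluor fluorescence.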

[8] = biological target: Nuclear receptor subfamily 1 group I member 3 (Homo sapiens) (UniProt Q14994); test: qHTS assay to identify small molecule antagonists of the constitutive androstane receptor (CAR) signaling pathway (AID 1224838); further: nearly all actives have a fitted effect of over 40% in size
In short: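 Compounds were titrated across 15 concentrations onto HepG2 cells double-stably expressing hCAR and a CYP2B6-2.2kb reporter, together with 50 nM CITCO (final). After 24 h at 37 C, luciferase activity was measured by luminescence.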

[9] = qHTS assay to identify small molecule antagonists of the estrogen related receptor signaling pathway with the pleiotropic PPARgamma coactivator (PGC) from Tox21 10K library - cell viability counter screen (AID 1224840; active means well fitted cell-killing curve with a large enough effect in the repeat runs, not every such curve was filed as active; further: nearly all actives have a fitted effect of over 40% in size; further: potency means the concentration at half of the fitted maximal effect)
In short: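 Step one, plate 2,000 PGC/ERR cells per well; step two, incubate 6 h at 37 C/5% CO2; step three, pin-transfer compounds; step four, incubate 17.5 h; step five, add CellTiter-Fluor and read fluorescence after 30 min.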

[10] = qHTS assay to identify small molecule antagonists of the estrogen related receptor signaling pathway with the pleiotropic PPARgamma coactivator (PGC) from Tox21 10K library (AID 1224841; call rule not given here; further: series mostly up to about 92 µM; actives are mostly falling curves and most rising ones were filed inactive; nearly all actives have a fitted effect of over 50% in size)
In short: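 Antagonism in this quantitative HTS is taken from loss of luciferase signal in PGC/ERR cells. Cells (2,000/well) are treated with compounds in DMSO after a 6 h settling period and read by One-Glo luminescence after 18 h.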

[11] = qHTS assay to identify small molecule agonists of the estrogen related receptor signaling pathway with the pleiotropic PPARgamma coactivator (PGC) from Tox21 10K library (AID 1224842); further: nearly all actives have a fitted effect of over 15% in size
In short: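 PGC/ERR reporter cells (NTP line) were seeded 2,000 per well, rested 6 h at 37 C/5% CO2, then pin-dosed with compounds in DMSO for 18 h at 37 C; luciferase read by One-Glo luminescence after 30 min at room temperature.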

[12] = biological target: Nuclear receptor subfamily 1 group I member 3 (Homo sapiens) (UniProt Q14994); test: qHTS assay to identify small molecule agonists of the constitutive androstane receptor (CAR) signaling pathway (AID 1224839); further: nearly all actives have a fitted effect of over 15% in size; further: potency means the concentration at half of the fitted maximal effect
In short: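 Luminescence read-out (ONE-Glo, 30 min, room temperature) from double-stable HepG2-CYP2B6-hCAR cells exposed 24 h to 15-point compound series in presence of 0.75 uM PK11195 final.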

[13] = qHTS assay to identify small molecule antagonists of the estrogen related receptor (ERR) signaling pathway - cell viability counter screen (AID 1224818);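 further: series mostly up to about 46 µM; viability measured after 17.5 h of compound exposure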
In short: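 Cells carrying the ERR pathway reporter were seeded and incubated for 6 hours before compound addition. After a 17.5-hour exposure at 37 C, live-cell protease activity was measured by CellTiter-Fluor fluorescence following 30 minutes of incubation.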

[14] = qHTS assay to identify small molecule antagonists of the estrogen related receptor (ERR) signaling pathway (AID 1224819;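 further: luminescence from an ERR-driven luciferase reporter measured with One-Glo reagent; series mostly up to about 46 µM; nearly all actives have a fitted effect of over 50% in size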)
In short: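 Compounds dissolved in DMSO were pin-transferred onto ERR cells that had been plated 6 h earlier, and cells were then incubated 18 h at 37 C; signal was luciferase luminescence via One-Glo.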

[15] = qHTS assay to identify small molecule agonists of the estrogen related receptor (ERR) signaling pathway (AID 1224820)
In short: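 Quantitative HTS of the LOPAC library used NTP ERR reporter cells treated 18 h at 37 C. Signal is luminescence after One-Glo addition and a 30 min room-temperature incubation.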

[16] = tested on: estrogen-related receptor alpha (ERRalpha) with PGC-1alpha coactivator, human; test: qHTS assay to identify small molecule antagonists of the estrogen related receptor signaling pathway with the pleiotropic PPARgamma coactivator (PGC) (AID 1224821; calls by dose curve)
In short: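 Quantitative HTS for antagonism: PGC/ERR cells received compounds after 6 h attachment and were incubated 18 h at 37 C, with luminescence (One-Glo) as the endpoint.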

[17] = qHTS assay to identify small molecule antagonists of the estrogen related receptor signaling pathway with the pleiotropic PPARgamma coactivator (PGC) cell viability counter screen (AID 1224822;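 further: series mostly up to about 46 µM; viability read after 17.5 h compound exposure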)
In short: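 Seed PGC/ERR cells (2,000/well); incubate 6 h at 37 C/5% CO2; pin-transfer compounds in DMSO; incubate 17.5 h at 37 C; add CellTiter-Fluor; after 30 min read fluorescence.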

[18] = qHTS assay to identify small molecule agonists of the estrogen related receptor signaling pathway with the pleiotropic PPARgamma coactivator (PGC) (AID 1224823)
In short: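 Cell-based luciferase assay in the NTP-supplied PGC/ERR line, 2,000 cells/well; 18 h compound exposure at 37 C, luminescence after One-Glo.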

[19] = qHTS assay to identify small molecule agonists of the retinoic acid receptor (RAR) signaling pathway (AID 1159553); further: potency means the concentration at half of the fitted maximal effect
In short: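 Agonist activity was scored in C3RL4 cells bearing a retinoic acid response element luciferase construct. Cells were treated with compounds for 6 hr at 37 C, and luciferase signal was measured as luminescence.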

Sequence of Nuclear receptor subfamily 1 group I member 3 (Homo sapiens) (Q14994 whole entry, looked up): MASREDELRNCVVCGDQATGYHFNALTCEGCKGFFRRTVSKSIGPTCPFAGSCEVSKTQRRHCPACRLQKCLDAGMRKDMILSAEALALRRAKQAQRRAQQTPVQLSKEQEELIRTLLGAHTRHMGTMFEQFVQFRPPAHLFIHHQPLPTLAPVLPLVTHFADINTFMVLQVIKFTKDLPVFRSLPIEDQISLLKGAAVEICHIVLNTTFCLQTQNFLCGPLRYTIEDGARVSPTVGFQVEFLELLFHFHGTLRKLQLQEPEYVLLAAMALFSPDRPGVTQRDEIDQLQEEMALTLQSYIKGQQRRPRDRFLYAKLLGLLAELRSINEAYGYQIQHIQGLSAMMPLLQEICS
Sequence of Luciferin 4-monooxygenase (Photinus pyralis) (P08659 whole entry, looked up): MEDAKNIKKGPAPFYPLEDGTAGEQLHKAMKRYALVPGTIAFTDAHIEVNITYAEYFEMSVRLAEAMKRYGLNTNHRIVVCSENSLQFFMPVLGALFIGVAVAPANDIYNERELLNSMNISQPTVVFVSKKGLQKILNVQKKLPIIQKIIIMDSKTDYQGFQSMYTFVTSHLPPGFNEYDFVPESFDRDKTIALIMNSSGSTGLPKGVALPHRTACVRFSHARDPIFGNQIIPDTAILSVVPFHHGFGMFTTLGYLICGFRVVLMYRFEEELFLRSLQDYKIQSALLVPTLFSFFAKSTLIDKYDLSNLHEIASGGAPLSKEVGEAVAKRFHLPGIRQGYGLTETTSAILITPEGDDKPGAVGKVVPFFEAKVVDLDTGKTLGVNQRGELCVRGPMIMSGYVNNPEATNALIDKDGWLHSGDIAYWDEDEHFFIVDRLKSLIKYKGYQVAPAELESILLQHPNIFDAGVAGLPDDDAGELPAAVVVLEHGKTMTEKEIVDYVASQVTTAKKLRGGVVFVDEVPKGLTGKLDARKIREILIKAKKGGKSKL

Structure (SMILES) | Potency [1] | outcome [2] | outcome [3] | Potency [4] | Potency [5] | Potency [6] | Potency [7] | Potency [8] | Potency [9] | Potency [10] | Potency [11] | Potency [12] | outcome [13] | Potency [14] | outcome [15] | outcome [16] | outcome [17] | outcome [18] | Potency [19]
Cc1cc(N)n(-c2ccccc2)n1 | inactive | inactive | inactive | inactive | inactive | inactive | inactive | inactive | inactive | inactive | inactive | – | – | – | – | – | – | – | –
O=C(O)CNc1ccccc1 | inactive | inactive | inactive | inactive | inactive | inactive | inactive | inactive | inactive | inactive | inactive | inactive | – | – | – | – | – | – | –
O=C(O)c1cccnc1Nc1cccc(C(F)(F)F)c1 | inactive | inactive | inactive | inactive | 19.5 µM (active) | inactive | inactive | inactive | inactive | inactive | inactive | – | inactive | inactive | inactive | inactive | inactive | inactive | –
C=C(C)C(=O)OCCCCCCCCCCOC(=O)C(=C)C | inactive | inactive | inactive | inactive | inactive | inactive | inactive | inactive | – | inactive | inactive | inactive | – | – | – | – | – | – | –
C[C@H](N)C(=O)N[C@@H](C)C(=O)NC1[C@H]2CN(c3nc4c(cc3F)c(=O)c(C(=O)O)cn4-c3ccc(F)cc3F)C[C@@H]12 (stereo partly specified) | inactive | inactive | inactive | inactive | inactive | inactive | – | inactive | inactive | inactive | – | – | – | – | – | – | – | – | –
CCCCCCCCCC(C)C=O (stereo unspecified) | inactive | inactive | inactive | inactive | – | inactive | inactive | inactive | inactive | – | – | inactive | – | – | – | – | – | – | –
CCOc1ccc(NC(C)=O)cc1N | inactive | inactive | inactive | inactive | inactive | inactive | inactive | inactive | – | inactive | – | – | – | – | – | – | – | – | –
CCC(CC)C(=O)O | inactive | inactive | inactive | inactive | inactive | inactive | inactive | inactive | inactive | – | – | inactive | – | – | – | – | – | – | –
O=C1c2ccccc2C(=O)C1c1ccc2cc(S(=O)(=O)O)cc(S(=O)(=O)O)c2n1 | inactive | inactive | inactive | 29.5 µM (active) | 30.6 µM (active) | 66.1 µM (active) | 52.5 µM (active) | inactive | 33.1 µM (active) | inactive | – | 41.7 µM (active) | – | – | – | – | – | – | –
O=C(OCCOCCOCCOC(=O)c1ccccc1)c1ccccc1 | inactive | inactive | inactive | inactive | inactive | inactive | inactive | inactive | inactive | – | – | inactive | – | – | – | – | – | – | –
CCC(=O)O[C@]1(C(=O)COC)[C@@H](C)C[C@H]2[C@@H]3CCC4=CC(=O)C=C[C@]4(C)C3(F)[C@@H](O)C[C@@]21C (stereo partly specified) | inactive | inactive | – | inactive | inactive | inactive | inactive | inactive | inactive | inactive | inactive | inactive | – | – | – | – | – | – | inactive
C[C@]12CCC(=O)C=C1[C@@H]1C[C@@H]1[C@H]1[C@@H]3[C@@H]4C[C@@H]4[C@@]4(CCC(=O)O4)[C@@]3(C)CC[C@@H]12 | inactive | inactive | – | inactive | inactive | inactive | inactive | inactive | inactive | – | inactive | inactive | – | – | – | – | – | – | inactive
COC(=O)/C=C/C(C)=C\C=C\C(C)=C\C=C\C=C(C)\C=C\C=C(C)\C=C\C(=O)O | inactive | inactive | inactive | – | – | inactive | – | inactive | inactive | inactive | inactive | – | – | – | – | – | – | – | 61.1 µM (active)
O=P(c1ccccc1)(c1ccccc1)c1ccccc1 | inactive | inactive | – | inactive | inactive | inactive | inactive | inactive | inactive | – | – | – | – | – | – | – | – | – | –
S=c1[nH][nH]c(=S)s1 | inactive | inactive | – | inactive | 11.2 µM (active) | inactive | inactive | inactive | inactive | – | – | inactive | – | – | – | – | – | – | –
CC(O)C(C)O (stereo unspecified) | inactive | inactive | – | inactive | inactive | inactive | – | inactive | inactive | – | – | inactive | – | – | – | – | – | – | –
CC(C)Oc1ccccc1O | inactive | inactive | – | inactive | inactive | inactive | inactive | inactive | inactive | inactive | – | inactive | – | – | – | – | – | – | –
Cc1ccc(NC=O)c(C)c1 | inactive | inactive | – | inactive | inactive | inactive | inactive | – | inactive | – | – | – | – | – | – | – | – | – | –
Nc1ccc(F)cc1F | inactive | inactive | – | inactive | inactive | inactive | – | inactive | inactive | – | – | inactive | – | – | – | – | – | – | –
CC(=O)c1cccnc1 | inactive | inactive | – | inactive | inactive | inactive | inactive | inactive | inactive | inactive | inactive | inactive | – | – | – | – | – | – | –
CCCCCCCCCCCCN1CCOCC1 | inactive | inactive | – | inactive | inactive | inactive | inactive | inactive | inactive | inactive | inactive | inactive | – | – | – | – | – | – | –
CCCCCCCCCCCCSC#N | inactive | inactive | – | inactive | inactive | inactive | – | – | – | inactive | – | – | – | – | – | – | – | – | –
C=Cc1ccc(C=C)cc1 | inactive | inactive | – | inactive | inactive | inactive | inactive | – | inactive | – | – | – | – | – | – | – | – | – | –
